Bioassay records from PubChem BioAssay.
Giardia killer: kills Giardia lamblia; activity change, % at 7.66 µM, hits read low; AID 540267; 0.15% of 340,000 active; Giardia lamblia trophozoite viability; in the data active = activity change below about -80%; inconclusive = between about -30% and that limit;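 note: parasites exposed to compound for two days anaerobically before the ATP read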
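Luminescent ATP signal served as the viability read-out, measured 15-30 min after adding ATP detection reagent to trophozoites that had been incubated with compounds for 48 hrs at 37 deg C anaerobically at 100 cells/well.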
Coupling enz: inhibits coupling enzyme system, counter-screen for aldolase hits; coupling enzyme system counterscreen, AmpLite Red fluorescence; activity change, negative = inhibition, % at 58.2 µM, hits read low; 0.67% of 290,000 active; AID 2472; in the data active = activity change below about -30%
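Coupling enzymes only (glyceraldehyde-3-phosphate) + compound, at 57.5 uM final, 10 min RT; add substrate/coupling/AmpLite Red mix, 20 min RT; fluorescence ex 525/em 598 nm. Actives flag coupling-system interference.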
GALK inhibitor: inhibitors of human galactokinase | 0.007% of 270,000 active | Potency, µM (top dose mostly 57.5 µM), actives largely listed as inhibitors | P51570 | Purified GALK, Kinase-Glo residual ATP luminescence | AID 1868
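5 nM enzyme, 35 uM ATP, 100 uM galactose, 20 mM HEPES pH8.0, 5 mM MgCl2; 1 h RT; residual ATP by Kinase-Glo Plus luminescence, qHTS format.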
TrxR1 inh: inhibitors of rat thioredoxin reductase 1. O89049. recombinant rTrxR1, NADPH fluorescence consumption, selenite substrate. Potency, µM (titrated, usually from 114 µM), actives largely listed as inhibitors. 1% of 390,000 active. AID 588453; note: nearly all actives have a fitted effect of over 65% in size
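Rat TrxR1 (90 nM in the dispensed reagent) was pre-reduced with 400 uM NADPH for 5 min at room temperature, then incubated with compound for 15 min. After 400 uM selenite was added, NADPH fluorescence (Ex 340/Em 450 nm) was followed for 8 min.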
TrxR1 substrate: substrates of rat thioredoxin reductase 1 | Potency, µM (titrated, usually from 114 µM) | AID 588456 | purified TrxR1 substrate turnover, NADPH consumption readout | 0.01% of 390,000 active; note: nearly all actives have a fitted effect of over 50% in size
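Rat TrxR1, dispensed at 90 nM, was prereduced with 400 uM NADPH (final) for 5 min at ~22 deg C, then incubated with compound 15 min before 400 uM selenite. A first-read NADPH fluorescence drop versus no-compound background flagged substrates.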
PI4K2A block: blocks human PI4K2A kinase activity | Q9BTU6 | purified PI4K2A, ADP-Glo luminescence, 1 h; active compounds read low | activity change, negative = inhibition, % at 76.9 µM | 0.13% of 420,000 active | AID 1346378; in the data active = activity change below about -50%; inconclusive = mostly about -30% to -49%
Target sequence (Q9BTU6 whole entry, looked up): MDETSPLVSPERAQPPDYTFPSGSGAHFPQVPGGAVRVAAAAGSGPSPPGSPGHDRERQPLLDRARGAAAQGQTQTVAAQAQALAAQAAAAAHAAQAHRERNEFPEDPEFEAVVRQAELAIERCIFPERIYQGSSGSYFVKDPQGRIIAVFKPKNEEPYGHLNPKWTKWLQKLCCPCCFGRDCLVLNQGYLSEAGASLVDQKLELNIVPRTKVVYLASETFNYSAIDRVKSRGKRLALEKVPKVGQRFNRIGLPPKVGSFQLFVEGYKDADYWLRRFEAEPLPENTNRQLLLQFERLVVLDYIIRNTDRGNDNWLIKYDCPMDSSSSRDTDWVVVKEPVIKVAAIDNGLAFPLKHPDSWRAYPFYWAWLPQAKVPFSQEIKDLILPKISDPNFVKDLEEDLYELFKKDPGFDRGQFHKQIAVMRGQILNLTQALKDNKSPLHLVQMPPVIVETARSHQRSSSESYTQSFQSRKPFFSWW
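ADP-Glo luminescence measured ADP generated by PI4K2A enzyme (4 ug/mL before mixing) with 1.2 mM PI substrate (pre-mix) and 300 microM ATP (pre-mix). Tris pH7.5 buffer with MgCl2, Triton X-100; 1 h reaction at ambient temperature.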
Each line names hits and unclear results; the compound was inactive in the other large screens. Sampled rows, rich in hits. Any-hit rate of the full collection: about 1.5%. Unless noted, calls come from the whole dose curve; as a rule, active = well fitted curve in the direction sought with a large enough effect; inconclusive = small, poorly fitted or top-dose-only effect, or another doubt; inactive = no such curve, though single readings can be large; an effect the other way counts as inactive or inconclusive.

O=C(N/N=C/C=C/c1ccco1)c1ccncc1	TrxR1 inh 40µM
COCCn1c(=NC(=O)CCS(=O)(=O)c2ccccc2)sc2cc(C)ccc21	TrxR1 inh 40µM (no result: Coupling enz)
Cc1ccc(N2C(=O)C3C4C=CC(CNC(=S)N5CCN(c6ccccn6)CC5)(O4)C3C2=O)cc1 (centres undefined)	TrxR1 inh 11.2µM
CC1CCCN(C2=C(NS(=O)(=O)c3ccc(Cl)cc3)C(=O)c3ccccc3C2=O)C1 (centres undefined)	Coupling enz -40, PI4K2A block inconclusive
Cc1oc(-c2ccccc2)nc1CS(=O)CC(=O)N1CCc2ccccc2C1 (centres undefined)	TrxR1 inh 20µM
CCCS(=O)(=O)c1c(S(=O)(=O)CCC)c2ccccn2c1C(=O)OC	TrxR1 inh 40µM
Cc1ccc(C)c(N2CCN(S(=O)(=O)c3c(C(=O)N4CCC(C)CC4)c(C)n(C)c3C)CC2)c1	none (no result: Giardia killer, Coupling enz, GALK inhibitor)
COc1cccc(C(=O)CN2CCN(S(=O)(=O)c3cccc([N+](=O)[O-])c3)CC2)c1	TrxR1 inh 8.9µM
CC(C(=O)O)c1ccc2c(c1)CC(=O)c1ccccc1S2 (centres undefined)	none (no result: Giardia killer, Coupling enz, GALK inhibitor, TrxR1 inh, TrxR1 substrate)
C=CCNc1nnc(SC2CC(=O)N(c3ccc(OC)cc3)C2=O)s1 (centres undefined)	TrxR1 inh 4µM
Cc1cc(C)nc(N2N=C(C(C)(C)C)CC2=O)n1	TrxR1 inh 39.8µM
O=c1ccc(NS(=O)(=O)c2ccc(Cl)cc2)cn1Cc1ccc(Cl)c(Cl)c1	TrxR1 inh inconclusive, PI4K2A block -59.2
CCOC(=O)CNC(=O)CSc1nnc(C)c(=O)[nH]1	none
CCCCCC(=O)NNC1CC(=O)N(c2cccc(OCC)c2)C1=O (centres undefined)	none
Cc1ccsc1C1C2=C(CCCC2=O)Nc2ncnn21 (centres undefined)	Coupling enz -30
CCCS(=O)(=O)c1c(S(=O)(=O)CCC)c2c(C)cccn2c1C(=O)OC	TrxR1 inh 25µM (no result: GALK inhibitor)
COc1ccc(OC)c(/C=C/c2sc3ccccc3[n+]2C)c1	none (no result: Giardia killer, Coupling enz, GALK inhibitor, PI4K2A block)
NS(=O)(=O)c1ccc(NC(=O)/C=C/c2ccco2)cc1	TrxR1 inh 18µM
O=C(Nc1ccc(C(O)(C(F)(F)F)C(F)(F)F)cc1)c1ccc(F)cc1Cl	none (no result: Giardia killer, Coupling enz, GALK inhibitor, TrxR1 inh, TrxR1 substrate)
COc1cc(SC)ccc1C(=O)Nc1nc2ccccc2[nH]1	Giardia killer -98.6, PI4K2A block -74.3
CSc1nsc(/C=C/Nc2ccc(F)cc2)c1C#N	TrxR1 inh inconclusive
Cc1ccc(NC(=O)c2cc([N+](=O)[O-])ccc2N2CCOCC2)cc1S(=O)(=O)N1CCOCC1	none (no result: Coupling enz)
CSc1ccccc1C(=O)Nc1nc2ccccc2[nH]1	none
COC(=O)c1[nH]c2ccc(F)cc2c1NC(=O)CCN1CCN(Cc2ccc3c(c2)OCO3)CC1	none
CC(C)N=c1scc(-c2ccco2)n1/N=C/c1ccc(O)c(O)c1	none
Cc1ccsc1/C=N/NC(=O)Cc1ccc(Cl)cc1	none
COc1cccc(NS(=O)(=O)c2ccc3c(c2)C2C=CCC2C(c2ccc(C(=O)O)cc2)N3)c1 (centres undefined)	TrxR1 inh 40µM
COC(=O)c1cc(-c2cc(Cl)ccc2OC)c(=O)n2c1CCC2	none (no result: Giardia killer, Coupling enz, GALK inhibitor, TrxR1 inh, TrxR1 substrate)
COc1ccccc1C(=O)Nc1nc2ccccc2[nH]1	Giardia killer -84.1, GALK inhibitor inconclusive, PI4K2A block -90.8
O=C(O)C(Oc1ccc2cc(-c3ccc(Cl)cc3)c(=O)oc2c1)c1ccccc1 (centres undefined)	TrxR1 inh 45µM
CN(C(=S)Nc1ccccc1)c1ccccc1	none (no result: GALK inhibitor)
COc1ccc(-c2nc(CS(=O)CC(=O)NC3CCCCC3)c(C)o2)cc1OC (centres undefined)	TrxR1 inh 50.1µM (no result: Coupling enz)
S=C(NC1CCCCC1)N1CCN(c2ccccn2)CC1	Coupling enz -40.6
CCc1ccc(-c2nc(SCC(=O)NCC3CCCO3)c(-c3ccc(F)cc3)[nH]2)cc1 (centres undefined)	none (no result: Giardia killer, Coupling enz, GALK inhibitor)
Cc1ccc(C(=O)Nc2nc3ccccc3[nH]2)cc1	Giardia killer -92.5
O=C(CCCN1C(=O)/C(=C\c2ccco2)SC1=S)Nc1ccc(O)cc1C(=O)O	TrxR1 inh 50.1µM (no result: Coupling enz)
CCOC(=O)CSc1nnc(NCC(=O)OC(C)C)c(=O)[nH]1	TrxR1 inh 1.78µM
CCC(=O)NC1=C(Nc2ccc(N)cc2)C(=O)c2ccccc2C1=O	none (no result: GALK inhibitor)
CC(C)NC(=O)CC1Nc2c3ccccc3nc(=S)n2C1=O (centres undefined)	Coupling enz -35.1
O=C(NC1CC1)c1ccc(-c2nc3ccccc3s2)s1	Giardia killer -100.0
CCOc1ccc(/C=C2\CCc3ccccc3C2=O)cc1	Giardia killer inconclusive, PI4K2A block inconclusive
CCOC(=O)c1c(NC(=O)c2cc3nc(-c4ccccc4)cc(C(F)(F)F)n3n2)sc2c1CCC(C)C2 (centres undefined)	none (no result: Giardia killer, Coupling enz, GALK inhibitor)
O=C(CSc1nnc(-c2cccnc2)n1-c1ccc(Cl)cc1)Nc1ccc(S(=O)(=O)Nc2nccs2)cc1	none (no result: Giardia killer, Coupling enz, GALK inhibitor, TrxR1 inh, TrxR1 substrate)
Cc1ccc(C)c(CSc2nnc3[nH]c(=O)cc(C)n23)c1	none (no result: Giardia killer, Coupling enz, GALK inhibitor)
CCOc1ccc2nc(NC(=O)c3ccccc3)sc2c1	PI4K2A block -58 (no result: Giardia killer, Coupling enz, GALK inhibitor)
CCN(CC(=O)Nc1c(C(=O)OC)[nH]c2ccc(C)cc12)c1ccc2c(c1)OCO2	Coupling enz -38
CN(C)c1oc(-c2ccccc2Cl)nc1C#N	none
COC(=O)C1=C(C(=O)OC)[C@@H]2N(Cc3ccccc3)c3ccccc3[C@@]23C[C@@H](C(=O)OC)N(S(=O)(=O)c2cccs2)C3=N1	none (no result: Giardia killer, GALK inhibitor, TrxR1 inh, TrxR1 substrate, PI4K2A block)
Cc1ccc(N2C(=O)C3C4C=CC(CNC(=S)Nc5ccc(Cl)cc5)(O4)C3C2=O)cc1 (centres undefined)	TrxR1 inh 28.2µM
COc1cccc(F)c1C(=O)NC(=O)Nc1ccc2nc(C)oc2c1	Coupling enz -31
O=C1C2C3C=CC(CO)(O3)C2C(=O)N1c1ccc(-c2ccccc2)cc1 (centres undefined)	none (no result: Giardia killer, TrxR1 inh, TrxR1 substrate, PI4K2A block)
CN(C)c1ccc(CCC2C=Cc3ccccc32)cc1 (centres undefined)	none (no result: Giardia killer, Coupling enz, GALK inhibitor, PI4K2A block)
[O-][N+]1=c2ccc(Nc3ccccc3)cc2=NC12CCCCC2	Coupling enz -49.5
CCN(CC)c1ccc(S(=O)(=O)N2CCOCC2)cc1NC(=O)COC(=O)/C=C/c1ccccc1	none (no result: Coupling enz, GALK inhibitor)
CCN(CC)c1ccc(NC2=C(Cl)C(=O)c3ccccc3C2=O)cc1	Coupling enz -38, TrxR1 inh 2.5µM
CC(C)C(=O)N1CCN(c2ccc(NC(=O)c3ccc([N+](=O)[O-])o3)cc2Cl)CC1	Giardia killer -87.9
CCCCS(=O)(=O)N1C2=NC(C(=O)OC)=C(C(=O)OC)[C@@H]3N(C)c4ccccc4[C@]23C[C@H]1C(=O)OC	none (no result: Giardia killer, GALK inhibitor, TrxR1 inh, TrxR1 substrate, PI4K2A block)
O=C(CCN1C(=O)/C(=C/c2cccs2)SC1=S)Nc1ccc(C(=O)O)cc1	none
O=C(O)c1ccc2c(c1)[C@@H]1C=CC[C@@H]1[C@H](c1ccccn1)N2	TrxR1 inh 4µM (no result: Coupling enz, GALK inhibitor)
